Values without a mark were called inactive.
What follows are molecules tested on Vero E6 infected with SARS-CoV-2 (assay: inhibition of SARS-CoV-2 cytopathic effect; higher = more antiviral protection, active = above 15). Details: 10000 nM; 48 h.
For `C[C@H](Cc1ccc(OCC(=O)O)cc1)NC[C@H](O)c1cccc(Cl)c1`, the “inhibition of SARS-CoV-2 cytopathic effect” value (from here on “inhibition”) was 0.72%. `COc1cc2ncnc(Sc3nnc(C)s3)c2cc1OC` was tested, and the “inhibition” value was 24.4% (active). For `C[C@H](CSC(=O)c1ccccc1)C(=O)N1C[C@@H](Sc2ccccc2)C[C@H]1C(=O)O` [zofenopril-calcium], the “inhibition” value was -1.54%. `Cc1ccccc1-c1cc(N2CCN(C)CC2)ncc1N(C)C(=O)C(C)(C)c1cc(C(F)(F)F)cc(C(F)(F)F)c1` [netupitant] was tested, and the “inhibition” value was 8.28%. `Oc1ccc(O)cc1` [hydroquinone] was tested, and the “inhibition” value was 1.62%. With `CN(C)CCN1C(=O)c2cccc3cc(NC(N)=O)cc(c23)C1=O` [unbs-5162] the “inhibition” value was -2.03%. With `CC1(COc2ccc(CC3SC(=O)NC3=O)cc2)CCCCC1` (stereo not drawn) [ciglitazone] the “inhibition” value was 4.02%. `CCN(Cc1ccc(Cl)nc1)/C(=C/[N+](=O)[O-])NC` [nitenpyram] was tested, and the “inhibition” value was 1.08%. `N=C(N)N/N=C/c1c(Cl)cccc1Cl` [guanaben-acetate] was tested, and the “inhibition” value was -1.82%. `CO[C@@H]1[C@H](O)[C@@H](CO)O[C@H]1n1cnc2c(NC3CCCCC3)ncnc21` was tested, and the “inhibition” value was -0.79%. In the case of `CN1CCC(=C2c3ccccc3CC(=O)c3sccc32)CC1` [ketotifen], the “inhibition” value is reported as -3.64%. In the case of `CCOC(=O)C1=C[C@@H](OC(CC)CC)[C@H](NC(C)=O)[C@@H](N)C1` [oseltamivir-phosphate], the “inhibition” value is reported as 0.67%. `CCCc1nc(C(C)(C)O)c(C(=O)O)n1Cc1ccc(-c2ccccc2-c2nnn[nH]2)cc1` [olmesartan] was tested, and the “inhibition” value was -0.94%. With `O=C1CS[C@@H](c2ccccc2Cl)c2cc(Cl)ccc2N1` (racemic) the “inhibition” value was 7.2%. `COc1cc(/C=C(\C#N)C(N)=O)cc(CSc2nc3ccccc3s2)c1O` [tyrphostin-AG-825] was tested, and the “inhibition” value was 0.99%. With `COc1cc(C(=O)N2CCC(N3CCN(C)CC3)CC2)ccc1Nc1ncc2c(n1)N(C)c1ccccc1C(=O)N2C` the “inhibition” value was -6.43%. For `O=C1NC(=O)[C@@]2(CCOc3ccc(F)cc32)N1` [sorbinil], the “inhibition” value was -0.07%. `OCCCNc1cc(-c2ccnc(Nc3cccc(Cl)c3)n2)ccn1` was tested, and the “inhibition” value was 11.2%. For `CN1CCC(CNc2ccc3ncc(-c4cccc(OC(F)(F)F)c4)n3n2)CC1`, the “inhibition” value was 19.8% (active). With `CC1CCC(NC(=O)N(CCCl)N=O)CC1` (stereo not drawn) [semustine] the “inhibition” value was 0.45%. In the case of `O=C(NC1CCC1)c1ccc(C#Cc2cccc(F)c2)nc1`, the “inhibition” value is reported as 2.23%. For `O=C(/C=C/c1ccc2c(c1)OCO2)N1CCCCC1` [ilepcimide], the “inhibition” value was 0.82%. In the case of `COCC(=O)O[C@]1(CCN(C)CCCc2nc3ccccc3[nH]2)CCc2cc(F)ccc2[C@@H]1C(C)C` [mibefradil], the “inhibition” value is reported as 62.1% (active). In the case of `CC[N+](C)(CC)CCOC(=O)C(O)(c1ccccc1)C1CCCCC1` (stereo not drawn) [oxyphenonium], the “inhibition” value is reported as -1.5%. `CN1Cc2ccccc2[C@@H]2c3cccc4[nH]cc(c34)C[C@H]21` was tested, and the “inhibition” value was 2.21%. In the case of `Cc1ccc(C[N+](C)(C)C)o1` [5-methylfurmethiodide], the “inhibition” value is reported as 0.7%. In the case of `O=C(O)CCCCCCNC1c2ccccc2CCc2ccccc21` [amineptine], the “inhibition” value is reported as -0.04%. In the case of `c1cc(-c2cnn3cc(-c4ccc(OCCN5CCCCC5)cc4)cnc23)ccn1` [dorsomorphin], the “inhibition” value is reported as -2.57%. For `O=c1cccc2n1C[C@@H]1CNC[C@H]2C1` [cytisine], the “inhibition” value was -2.16%. For `CC[C@H]1CN2CCc3cc(OC)c(OC)cc3[C@@H]2C[C@@H]1C[C@H]1NCCc2cc(OC)c(OC)cc21` [emetine], the “inhibition” value was -11.1%. With `CCNC(C)CN1CCc2c(c(=O)oc3ccccc23)C1` (stereo not drawn) the “inhibition” value was -2.07%. With `N#C/C(=C\c1cn(-c2ccccc2)c2ccccc12)C(=O)O` the “inhibition” value was -2.52%. For `CCOC(=O)[C@@H](N)Cc1ccc(O)c(O)c1` [etilevodopa], the “inhibition” value was 0.9%. `CCN(c1cc(-c2ccc(CN3CCOCC3)cc2)cc(C(=O)NCc2c(C)cc(C)[nH]c2=O)c1C)C1CCOCC1` [tazemetostat] was tested, and the “inhibition” value was -0.93%. For `CCCc1c2oc(C(=O)O)cc(=O)c2cc2c(=O)cc(C(=O)O)n(CC)c12` [nedocromil], the “inhibition” value was 0.79%. With `CC(C)[C@H]1C(=O)N[C@@H](CCCNC(=N)N)C(=O)NCC(=O)N[C@@H](CC(=O)O)C(=O)N[C@H](Cc2ccccc2)C(=O)N1C` [cilengitide] the “inhibition” value was -12.6%. `O=C(CN1CCN(Cc2ccc3c(c2)OCO3)CC1)N1c2ccccc2Sc2ccccc21` [fenoverine] was tested, and the “inhibition” value was -3.71%. In the case of `O=C(NNc1nc2cc(F)ccc2n2cccc12)c1cnccn1`, the “inhibition” value is reported as -4.33%.
